# Measured values reported in PubChem BioAssay AID602410 (Johns Hopkins Ion Channel Center, 2012).
# Among all 340,000 compounds or so, about 2,800 (0.82%) were called active.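 The calls were made as follows: active = B-score under library mean minus 4 SD, starting fluorescence ratio at most library mean plus 5 SD; inactive = the rest.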 The full list was thinned out, with actives kept by preference.
# Target: Potassium channel subfamily K member 3 (Homo sapiens) (UniProt O14649)
# Assay: human KCNK3 channel inhibitors, primary screen, CHO cells, FluxOR thallium flux, B-score (AID 602410);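 as to B-score: more negative B-score means stronger inhibition of thallium flux through KCNK3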
# Details: FluxOR fluorescence, at 10 µM; stronger effect = lower value
# Chain of Potassium channel subfamily K member 3 (Homo sapiens) (O14649 whole entry, looked up): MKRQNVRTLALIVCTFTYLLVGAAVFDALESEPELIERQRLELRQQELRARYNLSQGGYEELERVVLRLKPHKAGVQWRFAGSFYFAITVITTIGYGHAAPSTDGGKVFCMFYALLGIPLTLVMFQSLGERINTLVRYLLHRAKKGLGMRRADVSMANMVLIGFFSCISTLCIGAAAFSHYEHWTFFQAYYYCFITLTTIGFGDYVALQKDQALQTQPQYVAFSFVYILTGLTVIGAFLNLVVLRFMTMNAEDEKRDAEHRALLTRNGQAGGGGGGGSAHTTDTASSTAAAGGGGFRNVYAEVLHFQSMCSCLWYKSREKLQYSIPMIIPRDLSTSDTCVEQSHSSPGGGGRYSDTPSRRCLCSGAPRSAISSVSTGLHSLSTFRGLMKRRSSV
row,Structure (SMILES),B-score
1,COc1ccccc1N(CCOc1ccccc1)S(=O)(=O)c1ccccc1,-10 (active)
2,COc1ccccc1N1CCN(/N=C/c2ccc(O)cc2O)CC1,inactive
3,O=C(NC1CCC(O)CC1)c1ccccc1OCc1ccc(F)cc1 (configuration not stated),inactive
4,C=CCSc1nsc(NC(=O)Nc2cccc(C(C)=O)c2)n1,-9.78 (active)
5,CC(C)Nc1nnc(SCC(=O)/C=C2\N(C)c3ccccc3C2(C)C)s1,inactive
6,Cc1ccccc1CC1(CO)CCCN(C(=O)c2cc(-c3ccccc3)no2)C1 (configuration not stated),inactive
7,CC(=O)Nc1ccc(S(=O)(=O)N(CCc2ccccc2)CC(=O)N/N=C/c2ccc(C(=O)O)cc2)cc1,inactive
8,Cc1cccc(C(=O)OC(C)CN2CCN(C)CC2)c1 (configuration not stated),inactive
9,CC1(C)CC(N2CCN(C(c3ccccc3)c3ccccc3)CC2)=CC(=[N+]2CCCCC2)C1,-8.86 (active)
10,Cc1ccc(NC(=O)CCC(=O)N2CCC(c3ccccc3)=N2)cc1S(=O)(=O)N1CCCCC1,inactive
11,CCOc1ccc2oc(C(=O)N(CC)CC(=O)Nc3ccc(NC(C)=O)cc3)c(C)c2c1,inactive
12,COc1cccc2cc(C(C)N(CCCN3CCOCC3)C(=O)Nc3ccc(Cl)cc3)oc12 (configuration not stated),-10.2 (active)
13,CCOc1ccc(N(CC(=O)OC)S(=O)(=O)c2c(C)noc2C)cc1,inactive
14,O=S(=O)(c1cccs1)N1CCN(CCOc2ccccc2)CC1,inactive
15,Cc1nc(CNS(=O)(=O)c2cc([N+](=O)[O-])ccc2C)cs1,inactive
16,Cc1onc(-c2ccccc2)c1C(=O)N=C(N)c1ccc(Cl)cc1,inactive
17,CCCC(C)c1nnc(NC(=O)C2CC(=O)N(c3ccc(OCC)cc3)C2)s1 (configuration not stated),inactive
18,CC12CN3CC(C)(CN(C1)C3c1ccc(Cl)cc1Cl)C2=O (configuration not stated),inactive
19,CC(=O)N1CCCc2cc(S(=O)(=O)N3CCCC(C(=O)N4CCN(c5cccc(Cl)c5)CC4)C3)ccc21 (configuration not stated),-9.62 (active)
20,O=C(NN=C1CCC(=NNC(=O)c2cccnc2)CC1)c1cccnc1,inactive
21,CCOc1ccc(C(CC(=O)O)NC(=O)C23CC4CC(CC(C4)C2)C3)cc1OC (configuration not stated),inactive
22,CC(NCC(=O)Nc1cc(Cl)cc(Cl)c1)c1ccccc1 (configuration not stated),inactive
23,CC(C(=O)c1ccc(-c2ccccc2)cc1)[n+]1cccc(Br)c1 (configuration not stated),inactive
24,O=C(NCCCN1CCOCC1)c1ccc2c(c1)N(Cc1cccc(F)c1)C(=O)c1ccccc1S2,inactive
25,CN1c2ccc(C=O)c3c(C=O)ccc(c23)N(C)C1(C)C,-11.3 (active)
26,N#C/C(=C\c1ccccc1)c1n[nH]c(Cn2cncn2)n1,inactive

row,Structure (SMILES),B-score
1,CCOc1ccc(OCCSc2nc3ccccc3n2CC(=O)O)cc1,inactive
2,COc1ccc(N2CCN(C3CCCCC3NS(=O)(=O)c3ccccc3)CC2)cc1 (configuration not stated),inactive
3,CCOc1ccc(S(=O)(=O)N2CCC(C(=O)OCc3ccc(OC)cc3)CC2)cc1,inactive
4,CCn1cc(C(=O)N2CCN(Cc3ccc4c(c3)OCO4)CC2)c2cc(OC)c(OC)cc2c1=O,inactive
5,O=C(NC1=CC(=O)c2ccccc2C1=O)c1ccccc1,inactive
6,CCOC(=O)Cc1csc(NC(=O)CSc2nnc(-c3cccnc3)n2Cc2ccco2)n1,inactive
7,COc1ccc(C2NCCCC2c2ccccc2)cc1 (configuration not stated),inactive
8,COC(=O)COc1ccc2c(c1C)O/C(=C\c1ccco1)C2=O,inactive
9,FC(F)(F)c1cc(-c2cccs2)nc(NCc2ccco2)n1,inactive
10,CCOC(=O)C1CCN(C(=O)C2CCN(S(=O)(=O)CC)CC2)CC1,inactive
11,CCCCCCCCn1c2c(c(=N)c3c1CCC3)CCCC2,-9.82 (active)
12,Cc1ccc(O)c(CCc2ccccc2)n1,inactive
13,CCOc1ccc(N(C)Cc2cc(=O)oc3ccc(OC)cc23)cc1,inactive
14,Cc1cc(C)cc(NC(=S)NCCc2c[nH]c3ccccc23)c1,inactive
15,CN1CCN(CCCNC(=O)c2ccc(/C=C3\Oc4ccccc4N(Cc4ccc(Cl)cc4)C3=O)cc2)CC1,inactive
16,O=C(Cn1cc(C(=O)c2cccs2)c2ccccc21)NCc1cccs1,-13.4 (active)
17,CCC(C(=O)NCCC(C)C)N(Cc1ccccc1Cl)C(=O)c1snc(C(N)=O)c1N (configuration not stated),inactive
18,Cc1nc(N)sc1N=Nc1c(C)n(C)n(-c2ccccc2)c1=O,inactive
19,O=C(Nc1ccc2c(c1)OCCO2)c1ccc(Cl)c(S(=O)(=O)N2CCCCC2)c1,inactive
20,COC(=O)C1=C(C(=O)OC)C(c2cc([N+](=O)[O-])ccc2O)c2sc(=O)[nH]c2S1 (configuration not stated),inactive
21,Cc1cc(Br)ccc1NC(=O)c1sc2ncn(CC(=O)N3CCN(c4ccccn4)CC3)c(=O)c2c1C,inactive
22,CCn1cc(C(=O)NCCCN2CCCCCC2)c(=O)c2cc(S(=O)(=O)N3CCc4ccccc4C3)ccc21,inactive
23,COc1ccccc1N1CCN(c2ccc([N+](=O)[O-])nc2)CC1,inactive
24,O=C(NNS(=O)(=O)c1ccccc1C(F)(F)F)c1cc2ncc(C(F)(F)F)cc2s1,inactive
25,O=C(CC1CCCCC1)Nc1c2c(nn1-c1ccc(F)cc1)CS(=O)(=O)C2,inactive
26,CC(C)n1c(COc2ccccc2)nc2ccccc21,inactive

row,Structure (SMILES),B-score
1,Cc1ccc(C(=O)N2CCCC(c3ccccc3)=N2)cc1,inactive
2,CCC(C)(C)n1nnnc1C(c1cccs1)N1CCN(c2nc3ccccc3s2)CC1 (configuration not stated),-9.57 (active)
3,Cn1cc(Cl)c(C(=O)NNC(=S)Nc2cccc(Cl)c2)n1,inactive
4,COc1ccc(N(Cc2ccccc2)S(=O)(=O)c2cccc(C(=O)O)c2)cc1,inactive
5,COc1ccc(N2CCN(S(=O)(=O)c3ccc4c(c3)NC(=O)C(C)C(=O)N4)CC2)cc1 (configuration not stated),inactive
6,CCOC(=O)c1c(N)sc2c1CCCC2=O,inactive
7,Cc1ccc(CS(=O)(=O)CCC(=O)NC2CC2)cc1,inactive
8,CSCc1cc(N(C)C)nc(SCc2ccc(Cl)cc2Cl)n1,-9.62 (active)
9,CS(=O)(=O)N(CC(=O)N1CCc2ccccc2C1)c1ccc(Br)cc1,inactive
10,O=C1CCCN2N=C(SCC(=O)Nc3ccc(Br)cc3)SC2=N1,inactive
11,Cc1nc(N2CCN(c3ccccn3)CC2)c2c(C)c(C(=O)Nc3ccc(F)cc3)sc2n1,-13 (active)
12,Cc1nonc1C1CCCN1C(=O)c1cc(COc2cccc(C(F)(F)F)c2)on1 (configuration not stated),-9.02 (active)
13,N/C(=N\OC(=O)Cc1ccc([N+](=O)[O-])cc1)c1ccccn1,inactive
14,Cc1ccc(C(=O)Nc2ccc3c(c2)OCCO3)cc1S(=O)(=O)N1CCOCC1,inactive
15,CCCC(=O)Nc1ccccc1N1CCN(C(=O)c2ccccc2)CC1,inactive
16,COc1cccc(-n2c(=S)sc3c(=O)n(-c4ccccc4OC)c(SCC4OCCO4)nc32)c1,inactive
17,Cc1ccc(C(=O)NNC(=O)CSc2nnc3ccccn23)cc1,inactive
18,CSc1nsc(NC(=O)Nc2ccccc2)n1,inactive
19,CCCc1cc(=O)[nH]c(SCC(=O)N2CCN(S(=O)(=O)c3ccc(C)cc3C)CC2)n1,inactive
20,O=[N+]([O-])c1cc2ccccc2nc1-c1ccccc1,inactive
21,COc1ccc(NC(=O)c2sccc2SCC#N)cc1,inactive
22,Cc1nc2ccccc2cc1OCc1ccc(F)cc1,-11.4 (active)
23,O=C(NCCc1ccccc1)c1ccc2c(c1)N(Cc1ccccc1)CCS2,-11.6 (active)
24,CCOc1ccc(CCNC(=O)COC(=O)c2ccc(F)c(S(=O)(=O)N3CCOCC3)c2)cc1OCC,inactive
25,CCCCCCC(O)(CCN1CCCCC1)c1ccccc1 (configuration not stated),inactive
26,O=C(NC(=S)N1CCCCC1c1cccnc1)c1ccccc1 (configuration not stated),inactive

row,Structure (SMILES),B-score
1,O=C(NCc1ccco1)C(=O)c1cn(CC(=O)N2CCCCCC2)c2ccccc12,inactive
2,CC(Oc1ccccc1[N+](=O)[O-])C(=O)N/N=C/c1ccoc1 (configuration not stated),inactive
3,Cc1nc(N2CCN(c3ccccn3)CC2)c2c(C)c(C(=O)Nc3ccc(F)c(Cl)c3)sc2n1,-12 (active)
4,CCN1CCN(C(=O)N[C@@H](C(=O)N[C@@H]2C(=O)N3C(C(=O)O)=C(CSc4nnnn4C)CS[C@H]23)c2ccc(O)cc2)C(=O)C1=O,inactive
5,FC(F)(F)c1cccc(-c2cc3ccccc3nc2N2CCCC2)c1,-9.37 (active)
6,CC[n+]1cc(C)ccc1/C=C/c1ccc(N(C)C)cc1,-8.95 (active)
7,Cc1nn(CC(=O)NCc2ccccn2)c(C)c1[N+](=O)[O-],inactive
8,Cc1cccc(N(Cc2ccccc2)C(=O)c2ccccc2F)c1,-9.35 (active)
9,COc1cc(C)c(Cl)cc1S(=O)(=O)n1ccnc1,inactive
10,CC(=O)Nc1cccc(OCC(=O)/C=C2\N(C)c3ccccc3C2(C)C)c1,-8.91 (active)
11,CCOC(=O)CSc1nc2c(c(=O)n(Cc3ccccc3Cl)c(=O)n2C)n1C,inactive
12,CCCCc1ccc(NC(=O)NCc2cccnc2)cc1,inactive
13,CC(=O)c1cccc(NC(=O)CN2C(=O)c3cccnc3Oc3ccc(Cl)cc32)c1,inactive
14,COC(=O)c1nc(NC(=O)c2ccc(C(C)(C)C)cc2)n[nH]1,inactive
15,Cc1cccc(C(=O)Nc2ccccc2N2CCN(c3ccc(F)cc3)CC2)c1,-12.2 (active)
16,O=C(Nc1ccccc1N1CCOCC1)c1ccncc1,inactive
17,COCCNC(=O)Cn1cc(C(=O)c2cccs2)c2ccccc21,inactive
18,COC(=O)c1ccccc1Sc1c(/C=N/OCc2ccc(Cl)cc2)c(C(F)(F)F)nn1C,inactive
19,O=C(CC1NCCNC1=O)Nc1cc(Cl)cc(Cl)c1 (configuration not stated),inactive
20,COc1ccccc1-n1c(=S)[nH]c2c(sc(=S)n2-c2ccc(C)cc2C)c1=O,inactive
21,Cc1cccc(C(=O)N2CCN(S(=O)(=O)N3CCCCC3)CC2)c1,inactive
22,COc1cccc(NC(=O)C(Sc2nc3ccccc3c(=O)n2CC(C)C)c2ccccc2)c1 (configuration not stated),inactive
23,CC(=O)c1ccccc1OCc1ccc(C(=O)c2ccccc2)cc1,-15.7 (active)
24,COC(=O)c1cccc(-n2[nH]nnc2=S)c1,inactive
